Source: PubChem BioAssay
The list is not random: actives were taken first. Their share in the collection is about 4.5%.
Beta apoptosis: beta cell apoptosis inhibition. INS-1E cytokine-induced death, ATP luminescence, 48 h; percent of positive-control rescue, neutral wells zero. 300,000 tested, 0.8% active. protection from apoptosis, % (no concentration beside the values);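 active = Every replicate reaches about 75%, or at least half do and their mean reaches it too, limit read from the data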;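 also: 0% = cytokine-treated negative control wells and 100% = positive control rescue; higher means more ATP so stronger rescue from cytokine killing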
Mdm2-MdmX inh: disrupts the human Mdm2-MdmX interaction; O15151+Q00987; 330,000 tested, 3% active; SaOS-2 split-luciferase Mdm2/MdmX complementation, luminescence; inhibition, % at 8 µM; AID 485346;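 active = inhibition of at least 50% at 8 µM in the primary screen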
CSC inhib: blocks cancer stem cells | cancer stem cell-like cells viability, luminescence | inhibition, % at 7.5 µM | AID 2717 | 300,000 tested, 1.1% active; in the data active = inhibition above about 75%; tested in HMLE shEcad cells
697 NFkB inh: lowers PMA/ionomycin-induced NF-kB signal in 697 B cells. 697 B-cell NF-kB luciferase reporter, 16 h. inhibition, % at 4 µM. 330,000 tested, 0.33% active. AID 435022; in the data active = inhibition above about 35%
Gli-Sufu block: blocks Gli-Sufu signaling in a luciferase reporter. AID 588413. inhibition, % at 5 µM. Sufu-KO-LIGHT fibroblasts, Gli luciferase reporter luminescence. 340,000 tested, 0.74% active;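 active = inhibition above about 55%, limit read from the data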;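 also: 0% = DMSO-treated cells and 100% = wells with medium but no cells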
Jurkat NFkB inh: lowers PMA/ionomycin-induced NF-kB signal in Jurkat cells. PMA/ionomycin-induced NF-kB luciferase reporter, luminescence. inhibition, % at 4 µM. 330,000 tested, 0.53% active. AID 435003; in the data active = inhibition above about 50%
Gli-Sufu confirm: confirmation of Gli-SUFU pathway antagonists. AID 602428. shares compounds with Gli-Sufu block. 2,500 tested, 40% active. inhibition, % at 5 µM. Sufu-KO-LIGHT cells, Gli luciferase reporter, luminescence;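 active = mean inhibition at 5 µM reaching about 45%, limit read from the data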;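 also: plate controls were DMSO-treated cells for no effect and wells lacking cells for full effect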
SufuKO cytotox: counter-screen for Gli-SUFU antagonists: cytotoxicity; shares compounds with Gli-Sufu block; Sufu-KO-LIGHT cells cytotoxicity, ATP luminescence; cytotoxicity, % at 5 µM; 2,500 tested, 32% active;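 active = mean cytotoxicity at 5 µM above about 25%, limit read from the data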;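 also: cells exposed to compound overnight for roughly 16 to 18 hours; plate controls were DMSO wells with cells for no effect and medium without cells for full effect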
Wnt3a counter: counter-screen for Gli-SUFU antagonists: Wnt3a reporter inhibition. shares compounds with Gli-Sufu block. Wnt-LIGHT cells, Wnt3a-driven luciferase reporter, luminescence. inhibition, % at 6.25 µM. 2,500 tested, 20% active. AID 651995;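 active = mean inhibition above about 25%, limit read from the data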
Starred values were filed as active, the others as inactive; . = no result given.

SMILES | Beta apoptosis | Mdm2-MdmX inh | CSC inhib | 697 NFkB inh | Gli-Sufu block | Jurkat NFkB inh | Gli-Sufu confirm | SufuKO cytotox | Wnt3a counter
O=C(O)CCCN1C(=O)C2C3C=CC(C2C1=O)C1C(=O)N(CCCC(=O)O)C(=O)C31 (stereo not given) | 2.3 | 18.6 | -13.5 | 11.7 | -24.2 | -10.9 | . | . | .
COc1cccc(/C=N/Nc2nc3ccccc3[nH]2)c1OC | . | -33.5 | 1.4 | -115.7 | -45.5 | -123.9 | . | . | .
COC(=O)c1sccc1N/N=C/c1ccc(OC)c(OC)c1OC | -6.7 | -28.6 | 1.1 | -40.6 | -57.2 | -29.2 | . | . | .
COc1ccccc1CNC(=O)CN1C(=O)NC2(CCC(C)CC2)C1=O (stereo not given) | -12.4 | -7.8 | -7.5 | 7.0 | -1.7 | -9.0 | . | . | .
COc1ccc(Oc2nc(SC)nc3ccsc23)cc1 | -5.7 | 49.9 | 64.0 | -35.8 | 1.9 | 17.0 | . | . | .
O=C(O)c1cccc(-c2ccc(/C=N/n3cnc4sc5c(c4c3=O)CCCC5)o2)c1 | -8.4 | -8.9 | -9.3 | 10.3 | . | 5.0 | . | . | .
CN(C)S(=O)(=O)c1ccc(S(=O)(=O)N2CCCC(C(=O)NC3CCCC3)C2)cc1 (stereo not given) | 2.6 | 3.9 | 10.0 | -8.0 | 70.5* | 15.6 | 28.0 | 33.0* | 3.3
COc1cccc(/C=C2/Sc3ccc(C(=O)NCCCN4CCCC4)cc3NC2=O)c1 | . | 34.9 | 1.6 | -28.0 | 13.6 | -11.3 | . | . | .
COc1ccc(CNc2ncnc3sccc23)cc1 | 75.4* | 28.4 | 2.2 | 0.3 | 61.1* | 34.8 | 48.5* | 37.4* | 23.9
COc1ccccc1C(=O)NC(=O)CSc1nnnn1C | 0.1 | -8.5 | -8.4 | 5.1 | -4.9 | -5.3 | . | . | .
CC(C)(C)c1ccc2c(c1)OC(C(=O)N/N=C\c1ccncc1)CO2 (stereo not given) | 1.7 | -34.7 | -3.8 | -0.4 | -4.0 | -7.0 | . | . | .
CC(=O)c1cc2c(cc1F)C(C)(C)CCC2(C)C | . | . | . | . | 9.2 | . | . | . | .
O=C(CCN1CCN(C/C=C/c2ccccc2)CC1)Nc1ccc(Cl)cc1 | -0.9 | 5.3 | 21.0 | 16.9 | 54.9 | -4.4 | 15.1 | 23.9 | -32.0
Cc1ccc(C)c(C(=O)CSc2nnc(C)s2)c1 | 0.7 | -22.2 | . | 3.4 | -5.9 | -13.0 | . | . | .
COc1ccc(/C=N/Nc2nccnc2Cl)c(OC)c1 | -7.9 | -14.8 | -1.2 | -49.6 | -47.3 | -76.1 | . | . | .
Cc1ccc(S(=O)(=O)NCCC2=CCCCC2)cc1C(N)=O | 34.0 | 10.8 | -4.5 | -25.6 | 58.3* | 18.5 | 47.3* | 18.6 | 18.6
CC(C)CN(CC(C)C)c1nc(N)c(C#N)c(CC#N)c1C#N | 4.3 | 10.6 | -2.4 | -17.1 | 88.8* | 20.8 | 18.2 | 10.3 | 13.4
O=C(C[C@H]1C[C@H](C(=O)N2CCCCC2)[C@@]2(CCc3ccccc3)c3[nH]c4ccc(Cl)cc4c3CCN2C1=O)NCCCn1ccnc1 | . | 48.6 | . | 10.5 | 12.5 | . | . | . | .
Oc1ccc(Nc2nc(-c3ccccc3F)nc3ccccc23)cc1 | -3.1 | 21.4 | 2.4 | 26.9 | 3.3 | -19.0 | . | . | .
CS(=O)(=O)N(CC(=O)NC1CCCCCC1)Cc1ccc(Cl)cc1 | 2.3 | -36.2 | 12.4 | 4.5 | 59.3* | -18.2 | 28.1 | 3.4 | 6.6
CCOc1ccccc1NC(=O)NNC(=O)CCc1ccc(OC)cc1 | -1.7 | -15.6 | -2.2 | 0.4 | 5.9 | -7.0 | . | . | .
S=C(NCCc1ccccc1)Nc1cccc2cnccc12 | 3.6 | 14.1 | 13.7 | 33.3 | 51.2 | 48.1 | 58.3* | 17.9 | 33.5*
CC(C)(C)C(=O)Nc1cc(S(=O)(=O)N2CCCCC2)ccc1N1CCCCC1 | -4.4 | -10.8 | 27.3 | 7.8 | 54.9 | 12.2 | 26.8 | 0.4 | -17.6
COc1ccc(-c2cc(C(=O)OCC(=O)c3ccc(C)c([N+](=O)[O-])c3)c3ccccc3n2)cc1 | -3.3 | 19.0 | 11.1 | -4.2 | -18.8 | 2.0 | . | . | .
